# Reference: ChEMBL document CHEMBL3988442, “University of Dundee, Small-Polar-MMV Screening Library” (2021)
# Target: AMP-activated protein kinase, AMPK (Homo sapiens) (UniProt P54646+O43741+P54619+Q9UGJ0+Q9Y478+Q13131+Q9UGI9)
# Experiment: AMP-dependent Kinase enzyme assay. An in vitro enzyme assay that detects ADP turnover that is directly proportional to AMPK activity. This uses naive AMPK that is activated during the assay with MK-8722
# Type: functional
# Design: scale not given: direction of the effect not stated beside the values
# Conditions: 30 µM
row,Structure (SMILES),Percent Effect [%]
1,COc1cccc(NC(=O)NCC2CCCN(C3CCOCC3)C2)c1 (stereo unspecified),6.25
2,COc1ccc(O)c(C(=O)NCC2CCCN(C3CCOCC3)C2)c1 (stereo unspecified),12.5
3,Cc1nccn1CCCN1CCCC(c2nccn2CC2CCC2)C1 (stereo unspecified),1.25
4,Cc1cn[nH]c1C1COCCN1Cc1ccsc1 (stereo unspecified),14.3
5,O=C(NCc1csc(Br)c1)Nc1cn[nH]c1,-3.79
6,COc1cc(NCCCSc2nnc(C)s2)ncn1,13.7
7,CN1CC=C(CCN(C)C(=O)CCc2ccccc2)CC1,-0.771
8,CC(C)COc1cncc(N2CCCC(CC(N)=O)C2)n1 (stereo unspecified),10.7
9,Cc1ccn(C)c(=O)c1NC(=O)N(C)Cc1cccc(OC(C)C)c1,-92.7
10,Cc1sc(C(=O)N(C)S(C)(=O)=O)cc1-c1ccc(F)cc1,-2.1
11,NC(=O)NC(CC(=O)N1CCc2sccc2C1)c1ccccc1F (stereo unspecified),3.63
12,COCCC(C)NCc1ccccc1-n1ccnc1 (stereo unspecified),-0.71
13,CC(NC(=O)NCc1cccnc1N(C)C)c1ccc(F)cc1 (stereo unspecified),-7.51
14,Fc1ccc(C2(c3noc(CCN4CCCCO4)n3)CCOC2)cc1 (stereo unspecified),5.16
15,CC(C(=O)NCC(C)(C)c1ccc2c(c1)OCO2)n1ccnc1 (stereo unspecified),0.66
16,COc1cc(Cl)cc(CN2CCCC(N3CCCC3)C2)c1OC (stereo unspecified),4.91
17,CCNC(=O)C1CCN(Cc2ccc(C(=O)Nc3cnns3)cc2)C1 (stereo unspecified),1.07
18,CCc1nc(C)c(CN2CCOC(Cc3ccccc3Cl)C2)[nH]1 (stereo unspecified),-2.77
19,O=C(Cn1nc2ccccc2n1)N1CCCC(O)(CO)C1 (stereo unspecified),-6.31
20,NC(=O)c1cccc(-c2cnc(C3CCCNC3)cn2)c1 (stereo unspecified),12.6
21,Cc1nccn1-c1cccc(N2CCC(OCC3CCCCO3)CC2)n1 (stereo unspecified),6.51
